Laboratory results reported in PubChem BioAssay (NCATS).
Results filed as inconclusive are left out. The source made the active and inactive calls. Calls come from the whole dose curve.

target: Atrial natriuretic peptide receptor 2 (Homo sapiens) (UniProt P20594); assay: Natriuretic polypeptide receptor (hNpr2) antagonism - Pilot subtype selectivity assay (AID 1347050); settings: NPR2-expressing cells, cGMP antagonist-mode read-out; series mostly up to 38.3 µM
Procedure: F. Fan, B. F. Binkowski, B. L. Butler, P. F. Stecha, M. K. Lewis, K. V. Wood, Novel genetically encoded biosensors using firefly luciferase. ACS Chem Biol 3, 346-351 (2008).
PROTOCOL TABLE (as described by Inglese J, Shamu CE and Guy RK. 2007)
SEQUENCE No. (e.g., 1, 2, 3, etc.); […] (e.g., Cells, Incubation, Reagent, etc.); VALUE and DESCRIPTION.
1. Cells. Seed 1500 HEK293 cGMP-sensor cells expressing hNpr2 per well in 4uL into Greiner 1536-well white/solid bottom high base, TC plates.
2. Incubation. Incubate plated cells at 37C in 5% CO2, 95% RH overnight.
3. Reagent. Add 1uL per well GloSensor reagent from Promega (2% final concentration) or CO2 independent media vehicle control to respective columns of Greiner 1536-well plates.
4. Incubation. Incubate plated cells at ambient temperature for 2 h., protect from light.
5. Compounds. Library compounds and DMSO vehicle control added at 23nL per well, transferred by Pin Tool.
6. Incubation. Incubate plated cells for 30 min. at ambient temperature, protect from light.
7. Detector. GloSensor baseline pre-read luminescence measured using CCD-based camera (Viewlux).
8. Compound. Add 1uL of hNppC peptide to 1 nM final concentration to stimulate hNpr2 or CO2 independent media as vehicle control.
9. Incubation. Incubate treated cells at ambient temperature for 20 min., protect from light.
10. Detector. GloSensor post-hNppC luminescence measured using CCD-based camera (Viewlux).
NOTES (numbers refer to Sequence numbers above)
1. HEK293 cells expressing hNpr2 and GIP/pGS-40F were grown to 85-95% confluence (48-72 h) in T175 culture flasks (CO2 independent media supplemented with 10% FBS, 1% Pen/Strep antibiotics, and 1 ug/mL puromycin). Trypsinize and harvest cells from T175 culture flasks and filter through 40 um cell strainer. Cells counted with Invitrogen Countess (30,000,000 - 50,000,000 cells/flask). Cells diluted to a final concentration of 375 cells/uL in CO2 independent media and a Millipore multidrop used to dispense 1500 cells per well (4uL/well) into 9 x1536-well Greiner White/Solid bottom, high base tissue-culture treated (TC) plates and one Aurora 1536-well Black/Clear bottom, low base, TC plate (for visual inspection of cell health throughout the duration of the assay).
2. Cells incubated for 24 h. at 37C in 95% RH incubator with metal lid having gas-exchange holes.
3. Prepare GloSensor Reagent (Promega): Reconstitute GloSensor luciferase substrate by adding 8.2mL Hepes buffer to 250mg substrate, mix well, protect from light and stored at -80C. Prepare a fresh 12% GloSensor solution in CO2 independent supplemented plating media (see above). Mix well and store at ambient temperature, protected from light. 1uL 12% GloSensor Luciferase Reagent added (2% final concentration) to respective columns of 9 x 1536-well Greiner plate with BioRaptr, 1uL CO2 independent plating media added to respective columns as vehicle control with BioRaptr.
4. Cells incubated for 2 h. at ambient temperature, protected from light with metal lid having gas-exchange holes.
5. 23nL of LOPAC1280 library compounds (7 plates) or DMSO vehicle control transferred to 9 Greiner white/solid bottom high base, TC plates in 7 interplate 1:5 titrations (see Yasgar, A. et al. 2008) with Pintool. Two of the 9 plates are DMSO-only in compound field at beginning and end of compound library-treated plates.
6. Cells incubated for 30-50 min. at ambient temperature protected from light with metal lid having gas-exchange holes.
7. Read cellular baseline GloSensor luminescence in presence of test library compounds on the ViewLux [Exposure = 10 s.; Gain = High; Speed = Slow; and Binning = 2X.]
8. hNppC peptide agonist solution prepared at 1 mM (in H2O) stock concentration. From this a working dilution was prepared at 6 nM in CO2 Independent media. […]

Sequence of Atrial natriuretic peptide receptor 2 (Homo sapiens) (P20594 whole entry, looked up): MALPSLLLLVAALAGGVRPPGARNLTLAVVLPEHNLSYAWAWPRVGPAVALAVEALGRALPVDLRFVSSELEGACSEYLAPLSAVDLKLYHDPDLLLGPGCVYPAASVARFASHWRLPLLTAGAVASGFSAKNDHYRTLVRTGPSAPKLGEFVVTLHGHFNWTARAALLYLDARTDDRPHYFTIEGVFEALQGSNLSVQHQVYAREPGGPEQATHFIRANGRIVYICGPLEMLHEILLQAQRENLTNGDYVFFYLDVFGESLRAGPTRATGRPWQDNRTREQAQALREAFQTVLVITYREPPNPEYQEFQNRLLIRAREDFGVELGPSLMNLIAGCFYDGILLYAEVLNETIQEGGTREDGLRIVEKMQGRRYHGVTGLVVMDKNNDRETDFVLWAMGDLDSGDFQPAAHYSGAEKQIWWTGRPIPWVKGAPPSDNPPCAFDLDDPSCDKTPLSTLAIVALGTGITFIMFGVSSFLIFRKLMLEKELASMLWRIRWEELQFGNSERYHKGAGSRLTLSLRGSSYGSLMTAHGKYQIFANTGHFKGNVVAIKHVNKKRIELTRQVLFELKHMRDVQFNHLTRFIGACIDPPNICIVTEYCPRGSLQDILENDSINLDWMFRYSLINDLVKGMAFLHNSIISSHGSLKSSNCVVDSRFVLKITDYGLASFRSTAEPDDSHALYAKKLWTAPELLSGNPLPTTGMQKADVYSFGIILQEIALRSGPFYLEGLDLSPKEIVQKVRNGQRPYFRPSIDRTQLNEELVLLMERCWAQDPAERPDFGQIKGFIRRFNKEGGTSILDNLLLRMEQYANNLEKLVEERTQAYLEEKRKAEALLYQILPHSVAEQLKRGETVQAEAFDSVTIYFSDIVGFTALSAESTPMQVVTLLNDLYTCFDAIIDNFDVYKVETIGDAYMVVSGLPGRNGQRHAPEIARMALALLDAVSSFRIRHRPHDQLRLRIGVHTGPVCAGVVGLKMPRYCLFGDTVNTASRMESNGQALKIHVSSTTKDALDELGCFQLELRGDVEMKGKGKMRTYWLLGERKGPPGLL

| SMILES | outcome |
| --- | --- |
| CCCCCN(C)CCC(O)(P(=O)(O)O)P(=O)(O)O | inactive |
| CCN1CCC[C@H]1CNC(=O)c1cc(S(N)(=O)=O)ccc1OC | inactive |
| O=C(O)CCc1nc(-c2ccccc2)c(-c2ccccc2)o1 | inactive |
| Clc1ccc(C(c2ccc(Cl)cc2)n2cc[n+](CC(OCc3ccc(Cl)cc3Cl)c3ccc(Cl)cc3Cl)c2)cc1 (stereo unspecified) | inactive |
| CCN(CC)C(=O)c1ccc(O)c(OC)c1 | inactive |
| O=c1cc(-c2ccc(O)cc2)oc2cc(O)cc(O)c12 | inactive |
| CCN(CC)CCNC(=O)c1ccc(N)cc1 | inactive |
| CCCCC1C(=O)N(c2ccccc2)N(c2ccccc2)C1=O | inactive |
| O=C1NCC2(CCN(CCc3ccccc3)CC2)O1 | inactive |
| Cc1cccc(C)c1OCC(C)N (stereo unspecified) | inactive |
| CC(=O)N[C@@H](CS)C(=O)O | inactive |
| C[N+](C)(C)CCCCCC[N+](C)(C)C | inactive |
| NCCS | inactive |
| O=C1NC(=O)C(c2ccccc2)(c2ccccc2)N1 | inactive |
| CCn1cc(C(=O)O)c(=O)c2ccc(C)nc21 | inactive |
| CC(=O)O[C@]1(C(C)=O)CC[C@H]2[C@@H]3C=C(Cl)C4=CC(=O)[C@@H]5C[C@@H]5[C@]4(C)[C@H]3CC[C@@]21C | inactive |

| SMILES | outcome |
| --- | --- |
| COC(=O)[C@@H]1[C@H]2C[C@H]3c4[nH]c5ccccc5c4CCN3C[C@@H]2CC[C@@H]1O | inactive |
| COc1ccccc1N1CCN(CCCNc2cc(=O)n(C)c(=O)n2C)CC1 | inactive |
| CCN(CC)CCOC(=O)c1ccc(N)cc1 | inactive |
| O=c1c(-c2ccc(O)cc2)coc2cc(O)ccc12 | inactive |
| CC/C(=C(\c1ccccc1)c1ccc(OCCN(C)C)cc1)c1ccccc1 | inactive |
| CC(C)(C)c1ccc(C(O)CCCN2CCC(C(O)(c3ccccc3)c3ccccc3)CC2)cc1 (stereo unspecified) | inactive |
| O=C(NCCN1CCOCC1)c1ccc(Cl)cc1 | inactive |
| CC(C)NCC(O)COc1cccc2[nH]ccc12 (stereo unspecified) | inactive |
| CC(=O)CCCCn1c(=O)c2c(ncn2C)n(C)c1=O | inactive |
| CCCNC(=O)NS(=O)(=O)c1ccc(Cl)cc1 | inactive |
| CC(=O)c1ccc(S(=O)(=O)NC(=O)NC2CCCCC2)cc1 | inactive |
| CN(C)CCC(c1ccccc1)c1ccccn1 (stereo unspecified) | inactive |
| CC(C)OC(=O)C(C)(C)Oc1ccc(C(=O)c2ccc(Cl)cc2)cc1 | inactive |
| NC(N)=Nc1nc(CSCC/C(N)=N/S(N)(=O)=O)cs1 | inactive |
| CC1=C(/C=C/C(C)=C/C=C/C(C)=C/C(=O)Nc2ccc(O)cc2)C(C)(C)CCC1 | inactive |
